# Bioassay records (PubChem)
# LASV entry inh: blocks Lassa virus binding to or entry into cells; Lassa virus pseudotype entry inhibition, cell reporter; Potency, µM (top dose mostly 37.9 µM), actives largely listed as inhibitors; 1.2% of 300,000 active; AID 540256; calls by dose curve; tested in HEK293 cells; note: nearly all actives have a fitted effect of over 50% in size
# HCV inh: HCV inhibition. Huh7.5.1 HCVcc-Cre infection, luciferase reporter, 44 h. Potency, µM (titrated, usually from 41.8 µM), most hits filed as inhibitors. 3.4% of 340,000 active
#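 After 44 h co-culture of compound, cells and HCVcc-Cre (~0.5 moi), substrate is added for 15 min at room temperature and luciferase measured over 15 sec. Cells were seeded at 1,000/well and pre-cultured 4 h.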
# Giardia FBPA inh: Giardia lamblia aldolase inhibition; A8B2U2; purified Giardia FBPA; 0.71% of 290,000 active; Potency, µM (titrated, usually from 59.6 µM), actives largely listed as inhibitors; note: nearly all actives have a fitted effect of over 55% in size
# Target sequence (A8B2U2 whole entry, looked up): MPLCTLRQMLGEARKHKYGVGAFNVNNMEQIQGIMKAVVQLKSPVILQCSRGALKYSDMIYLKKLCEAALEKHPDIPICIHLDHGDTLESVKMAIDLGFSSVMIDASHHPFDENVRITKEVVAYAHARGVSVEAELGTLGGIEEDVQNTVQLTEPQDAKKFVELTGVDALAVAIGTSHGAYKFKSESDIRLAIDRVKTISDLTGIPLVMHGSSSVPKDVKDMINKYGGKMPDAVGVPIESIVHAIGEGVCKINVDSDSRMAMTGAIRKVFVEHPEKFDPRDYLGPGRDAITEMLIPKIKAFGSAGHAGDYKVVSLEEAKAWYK
#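 Giardia FBPA (40 nM reagent) was preincubated 10 min at RT with compound (up to 57.5 uM final), then substrate plus GAPDH/TPI/NAD/arsenate coupling system with diaphorase/resazurin was added; resorufin fluorescence (525/598 nm) was read after 20 min.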
# FMDV inh: foot and mouth disease virus antiviral activity; FMDV antiviral cell-based qHTS; Potency, µM (highest dose often 57.9 µM), hits mostly inhibitors; 1.2% of 410,000 active; AID 1159524; calls by dose curve; tested in HEK293T cells; note: read-out not given here; nearly all actives have a fitted effect of over 45% in size
# HCMV antiviral: inhibitors of human cytomegalovirus. activity change, negative = inhibition, % at 57.5 µM. 4.5% of 410,000 active. HFF cells, HCMV-luciferase reporter, 72 h; active compounds read low. AID 1259415; in the data active = activity change below about -60%; inconclusive = no clear call, values can overlap the other calls; inactive = above about -39%
#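 After 16 h attachment at 37C, HFF cells received test compound and HCMV-luciferase (1 PFU/cell); reporter luminescence read 72 h later, data normalized against buffer-only and known inhibitor Salinomycin.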
# Marburg entry inh: Marburg virus entry inhibition; Marburg virus pseudotyped entry inhibition, cell reporter; Potency, µM (series often up to 37.8 µM), most hits filed as inhibitors; 1.8% of 300,000 active; calls by dose curve; tested in HEK293 cells
# Numbers stand for hits; – = inactive; ? = inconclusive; · = no result given; ! = repeats disagree; [ ] = remark or other dose. Compounds with a hit are over-represented: about 8.3% of the library has one in this group of screens. Unless noted, calls come from the whole dose curve; as a rule, active = well fitted curve in the direction sought with a large enough effect; inconclusive = small, poorly fitted or top-dose-only effect, or another doubt; inactive = no such curve, though single readings can be large; an effect the other way counts as inactive or inconclusive.
SMILES,LASV entry inh,HCV inh,Giardia FBPA inh,FMDV inh,HCMV antiviral,Marburg entry inh
O=C(Cn1ncc(Cl)c(Cl)c1=O)N1CCc2ccccc21,?,?,–,?,-95,?
Cc1ccc(S(=O)(=O)NCCc2nnc3ccc(SCC(=O)Nc4ccc(OC(F)(F)F)cc4)nn23)cc1,–,·,·,–,–,·
CCc1cc2c(=O)c(-c3ccc4c(c3)OCCO4)coc2cc1OS(C)(=O)=O,?,11µM,–,–,?,5.6µM
O=C(CCCN1C(=O)/C(=C/c2ccccc2)SC1=S)Nc1ccccc1O,–,?,–,–,-100,?
CC1CCCN(C(=O)CNC(=O)c2sc3ccccc3c2Cl)C1 (stereo unspecified),–,?,·,–,–,–
COCCNC(=O)c1ccc(-n2c(-c3ccccc3)cc3c2CCC(C)C3)cc1 (stereo unspecified),–,·,·,–,-101,·
Cc1ccccc1NC(=O)c1cc(C(=O)c2cc(Cl)ccc2O)cn(-c2ccccc2C)c1=O,?,13µM,–,?,-65,?
Cc1cccc(NC(=O)c2ccc(Cl)c(S(=O)(=O)N3CCc4ccccc43)c2)n1,·,?,·,?,-65,·
CC(C)OC(=O)C1C(=O)CC(C)(O)C(C(=O)OC(C)C)C1c1ccc(F)cc1 (stereo unspecified),–,–,–,–,?,–
Cc1ccc([C@H]2C[C@]34CNS(=O)(=O)[C@H]3C[C@H]2O4)cc1,·,·,·,·,–,·
CCCn1c(N)c(C(=O)CSc2nc3ncc(Cl)cc3[nH]2)c(=O)n(C)c1=O,·,–,·,?,–,·
COc1ccc2c3c(cccc13)C(=O)N(O)C2=O,–,?,–,–,-60,–
Cc1ccc(Cc2nc3ccccc3nc2SCC(=O)N2CCC(C)CC2)cc1,–,·,·,–,–,·
COC(=O)C1=C(C)N(Cc2ccc(C(F)(F)F)cc2)C(=NCc2ccccc2)NC1c1cccc(F)c1 (stereo unspecified),·,·,·,·,-99.3,·
COc1ccccc1N(C)S(=O)(=O)c1ccc(C(=O)Nc2cc(F)ccc2C)cc1,?,6.31µM,·,–,–,–
COC(=O)C1=C(C)N(Cc2ccccc2)C(=O)N[C@H]1c1cccc(C(F)(F)F)c1,·,0.4µM,–[12.9 µM],–,–,–
Cc1ccc(Cn2ncc3c(N4CCN(Cc5ccc(Cl)cc5)CC4)ncnc32)cc1,?,4.47µM,–,?,-82.1,2.82µM
Cc1[nH][nH]c(=O)c1C(c1c(C)[nH][nH]c1=O)c1cn(C)c2ccccc12,–,–,2.8µM,–,–,–
CN1C(C(=O)c2ccccc2)=C(N)c2ccccc2S1(=O)=O,–,–,–,–,–,–
COc1ccc(Cn2nnc3ccccc32)cc1,·,?,·,–,–,·
COCC(C)n1c(SCc2cc(C(=O)OC)c(C)o2)nc2ccccc2c1=O (stereo unspecified),?,11µM,–,?,–,?
O=C(NCC1CCCO1)C(=Cc1cccc([N+](=O)[O-])c1)C(=O)NCC1CCCO1 (stereo unspecified),?,?,–,?,-99,12µM
COc1cc2[nH]c(=O)n(CCCCCC(=O)N3CC=C(c4ccccc4)CC3)c(=O)c2cc1OC,?,?,–,?,–,8.9µM
Cc1ccc(OCc2nnc(SCC(=O)Nc3ccccc3C(C)C)o2)cc1,–,·,·,–,–,·
CCOC(=O)C(C)Nc1ncnc2onc(C)c12 (stereo unspecified),–,·,·,–,–,?
SMILES,LASV entry inh,HCV inh,Giardia FBPA inh,FMDV inh,HCMV antiviral,Marburg entry inh
COc1ccc(OC)c(C2OCCC=CC2C)c1 (stereo unspecified),·,·,–[12.9 µM],·,·,·
CCN(CC)CCN1C(=O)C(O)=C(C(=O)c2ccco2)[C@@H]1c1ccccn1,·,·,·,·,·,–
O=c1c2cc(Br)ccc2[nH]c(=S)n1Cc1ccccc1,?,–,–,–,-63,–
CCOc1ccc(NC(=O)c2nn(C)c3c2COc2ccccc2-3)cc1,–,·,·,–,–,–
COc1ccc(C2C3C=CCCC3(C)C(=O)N2Cc2ccccc2)cc1Cl (stereo unspecified),·,·,–,·,·,·
COc1cccc2cc(C(=O)N3CCc4ccccc43)c(=O)oc12,–,–,–,–,-71,–
Fc1ccc(F)c(C2=NNC(=Nc3ccccc3F)SC2)c1,?,?,–,–,?,?
CC(=O)Nc1ccc(NC(=O)Cn2c(CC(=O)N3CCCC3)nc3ccccc32)cc1,–,–,–,–,-87.6,–
O=C(c1ccccc1)c1nn(-c2ccc(Cl)cc2)c(=O)cc1C(F)(F)F,11µM,6.3µM,–,28µM,-104,8.9µM
Cc1ccc(CNc2nc(CN3CCCCC3c3cccnc3)nc3ccccc23)o1 (stereo unspecified),·,·,·,–,·,·
COc1ccc(OC)c(/C=C/C(=O)c2ccc3c(c2)OCCO3)c1,·,?,–,–,-100.2,·
CCOc1ccc2c(c1)-c1c(ssc1=S)C(C)(C)N2C(=O)c1ccco1,?,10µM,–,–,–,5.2µM
CC(C)(O)C(=O)NNC(=S)Nc1cccc(C(F)(F)F)c1,·,–,–,–,–,·
Cc1nc(N2CCN(Cc3ccccc3)CC2)c(C#N)c2c1COC(C)(C)C2,–,11µM,–,?,?,–
CCCCc1nc2c(c3c1C[C@H](C)OC3)CN(C(=O)c1cccnc1)CC2,·,·,–[12.9 µM],·,·,?
CC(=O)Oc1cc2c(c(C)c1OC(C)=O)CC=C1[C@]3(C)CC[C@]4(C)CC[C@@](C)(C(=O)O)CC4[C@]3(C)CC[C@]12C (stereo partly specified),·,·,–,35µM,·,·
CN(C)Cc1nc2ccccc2c(=O)n1Cc1nc(-c2cc3ccccc3o2)cs1,–,?,–,–,–,11.2µM
CCCCC(O)(c1ccc(OC)cc1)C(CN1CCOCC1)c1ccccc1 (stereo unspecified),–,–,–,–,–,?
Cc1cc(C)c[n+](C(C)C(=O)c2ccc(-c3ccccc3)cc2)c1 (stereo unspecified),–,–,–,?,-99,?
COCCCNC(=O)c1ccc(-n2c(-c3ccccc3)cc3c2CCCCC3)cc1,–,·,·,–,?,·
CC(=O)[C@H]1CC[C@H]2C3CC[C@H]4C[C@](C)(O)CC[C@]4(C)C3CC[C@]12C (stereo partly specified),·,·,–,·,·,·
O=C(c1n[nH]c2c1CCCC2)N1CCC(n2c(C3CCCO3)nc3ccccc32)CC1 (stereo unspecified),·,·,·,–,·,·
Cc1ccc(S(=O)(=O)NCCc2sc3nc(-c4ccccc4)nn3c2C)cc1C,–,·,·,–,?,·
COc1ccc(CCNc2oc(COc3ccccc3F)nc2C#N)cc1,–,?,–,–,–,–
CC(C)c1nnc(NC(=O)c2nc(S(=O)(=O)Cc3ccc(F)cc3)ncc2Cl)s1,?,?,·,–,-102,?
C[N+]1(C)C2CCC1CC(OC(=O)C(O)c1ccccc1)C2 (stereo unspecified),·,·,–,–,·,·
Cc1nc2ccc(Br)cn2c1NC(C)(C)C,–,–,–,–,–,–
CC1Cc2ccccc2N1C(=O)CSc1nc2c(c(=O)n(C)c(=O)n2C)n1Cc1ccc(F)cc1 (stereo unspecified),–,?,·,–,-106,–
COc1cc(/C=C/C(=O)N2CCN(C(=O)/C=C/c3cc(OC)c(OC)c(OC)c3)CC2)cc(OC)c1OC,–,–,–,–,·,–
CCCCc1nc2cc(C(=O)NCc3cn(C)nc3C)ccc2o1,?,13µM,·,–,–,–
